From PubChem BioAssay AID602262 (National Center for Advancing Translational Sciences (NCATS), 2012)
Active and inactive are the calls of the source. Calls follow the shape of the dose curve; as a rule, active = well fitted curve in the direction sought with a large enough effect; inactive = no such curve, though single readings can be large or run the other way.

Test: qHTS Assay for Agonists of the Relaxin Receptor RXFP1: V1B SAR
Conditions: HEK293 V1B cells, cAMP TR-FRET, 30 min; series mostly up to 78.1 µM
Excerpt: The relaxin hormone is involved in the variety of biological functions in normal tissues and diseases. The role of relaxin is well-established in female reproduction and parturition, mammary gland and endometrial development, maintenance of myometrial quiescence during pregnancy. Relaxin signaling through its G protein-coupled receptor (GPCR) RXFP1 results in ECM remodeling through regulation of collagen deposition, cell invasiveness, proliferation and overall tissue homeostasis. […] Recombinant human relaxin (rhRlx) is currently being tested in clinical trials as a protective agent in congestive heart failure, in treating severe preeclampsia, and as an anti-fibrotic agent in systemic sclerosis. Upon relaxin binding RXFP1 activation leads to the activation of adenylate cyclase (AC) via Gs. cAMP will activate PKA, which phosphorylates many signaling proteins. Thus, detection of cAMP increase is an easy and reliable indication of relaxin receptor activation. To screen for agonists of the relaxin receptor, a HEK293T cell line stably transfected with RXFP1 was used. RXFP1 activation was assayed by changes in cAMP levels as detected with a time-resolved fluorescence energy transfer (TR-FRET) cAMP detection kit. This assay measures activation of a cell expressing V1B, another GPCR targeted by relaxin, to determine the selectivity of compounds for RXFP1. NIH Chemical Genomics Center [NCGC] NIH Molecular Libraries Probe Production Centers Network [MLPCN] MLPCN Grant: R03 MH085705-01A1 Assay Submitter (PI): Alexander Agoulnik
This is a cell-based assay for cAMP second messenger response to screen for agonists of the RXFP2 receptor. The assay was conducted in the presence of a PDE4 inhibitor (Ro 20174). The cells were lysed and the cAMP levels were measured with a TR-FRET cAMP kit. Presence of cAMP in the cell lysate disrupts binding between the cryptate-labeled anti-cAMP and d2-labeled cAMP pair, leading to a decrease in the TR-FRET signal. Data were normalized to the controls for basal activity (buffer only) and 100% activity (29 nM porcine relaxin). The EC50 values were determined from concentration-response data modeled with the standard Hill equation 1536-well assay protocol for the HEK293 V1B cAMP assay: (1) Add 3 ul HEK293 RXFP2 cell culture. 2000 cells/well in DMEM/F12, 10% FBS, 1x Pen/Strep (dispensed offline with MultiDrop Combi). (2) Incubate 16-24 hr at 37C, 5% CO2. (3) Add 1 ul 400uM Ro20174 in DPBS, 0.05% BSA, 0.005% Tween 20. (3) Add 23 nl compounds in DMSO solution. Final concentration was 0.5 - 58 uM. (4) Incubate 30 min at 37C, 5% CO2. (5) Add 1 ul cAMP-d2 in lysis buffer (HTRF cAMP HiRange kit, CisBio). (6) Add 1 ul anti-cAMP antibody-cryptate in lysis buffer (HTRF cAMP HiRange kit, CisBio). (7) Incubate 30 min at room temperature. (6) Detect the assay plate in a ViewLux plate reader (PerkinElmer) with Ex=320 nm, Em1=615 nm and Em2=665 nm. Keywords: relaxin, RXFP1, RXFP2, G-protein coupled receptor, cAMP, agonist, high throughput screening, MLSMR, MLSCN, NIH Roadmap, qHTS and NCGC

outcome, inactive:
O=C(Nc1cccc(C(F)(F)F)c1)c1ccccc1NC(=O)C1CCCCCC1
O=C(Nc1cccc(-c2cccc(C(F)(F)F)c2)c1)c1ccccc1NC(=O)C1CCCCC1
CCOc1ccccc1C(=O)Nc1ccccc1CNc1cccc(S(=O)(=O)C(F)(F)F)c1
COc1ccccc1C(=O)Nc1ccccc1C(=O)Nc1cccc(S(=O)(=O)C(F)(F)F)c1
CCCOc1ccccc1C(=O)Nc1ccccc1C(=O)Nc1cccc(S(=O)(=O)C(F)(F)F)c1
CCOc1ccccc1C(=O)Nc1cccnc1C(=O)Nc1cccc(S(=O)(=O)C(F)(F)F)c1
CCOc1ccccc1C(=O)Nc1ncccc1C(=O)Nc1cccc(S(=O)(=O)C(F)(F)F)c1
O=C(Nc1cccc(C(F)(F)F)c1)c1ccccc1NC(=O)C1CCCCC1
CCOc1ccccc1C(=O)Nc1sccc1C(=O)Nc1cccc(S(=O)(=O)C(F)(F)F)c1
Cc1ccc(NC(=O)c2ccccc2NC(=O)C2CCCCC2)cc1
COc1ccccc1-c1ccccc1C(=O)Nc1cccc(C(F)(F)F)c1
COc1ccccc1C(=O)Nc1ccccc1C(=O)N(C)c1cccc(C(F)(F)F)c1
CC(C)(C)c1cccc(NC(=O)c2ccccc2NC(=O)C2CCCCC2)c1
O=C(NCc1cccc(C(F)(F)F)c1)c1ccccc1NC(=O)C1CCCCC1
CCOc1ccccc1C(=O)NCCC(=O)Nc1cccc(S(=O)(=O)C(F)(F)F)c1
O=C(Nc1cccc([N+](=O)[O-])c1)c1ccccc1NC(=O)C1CCCCC1
CCCCOc1ccccc1C(=O)Nc1ccccc1C(=O)Nc1cccc(S(=O)(=O)C(F)(F)F)c1
O=C(Nc1cccc(-c2ccccc2C(F)(F)F)c1)c1ccccc1NC(=O)C1CCCCC1
Cc1ccccc1C(=O)Nc1ccccc1C(=O)Nc1cccc(C(F)(F)F)c1
O=C(Nc1cccc(S(=O)(=O)C(F)(F)F)c1)c1ccccc1NC(=O)c1ccccc1OCC(F)(F)F
O=C(Nc1ccccc1C(=O)Nc1cccc(C(F)(F)F)c1)c1ccccc1Cl
CCOc1ccccc1C(=O)Nc1ccncc1C(=O)Nc1cccc(S(=O)(=O)C(F)(F)F)c1
CC(C)Oc1ccccc1C(=O)Nc1ccccc1C(=O)Nc1cccc(S(=O)(=O)C(F)(F)F)c1
O=C(Nc1cccc(C(F)(F)F)c1)c1ccccc1NC(=O)c1ccccc1OC(F)(F)F
COCCOc1ccccc1C(=O)Nc1ccccc1C(=O)Nc1cccc(C(F)(F)F)c1
O=C(Nc1cccc(C(F)(F)F)c1)c1ccccc1NC(=O)C1CC1
